Assay outcomes from PubChem BioAssay.
Sampled rows, rich in hits. Any-hit rate of the full collection: about 5.3%.
Lassa entry inh: qHTS for Inhibitors of binding or entry into cells for Lassa Virus; Potency, µM (top dose mostly 37.9 µM), without a hit: top-dose activity change, negative = inhibition, actives largely listed as inhibitors; 1.2% of 300,000 active; Lassa virus pseudotype entry inhibition, cell reporter; calls by dose curve; tested in HEK293 cells; note: nearly all actives have a fitted effect of over 50% in size
Vaccinia mCherry: qHTS for Stage-Specific Inhibitors of Vaccinia Orthopoxvirus: mCherry Reporter Primary qHTS; Vaccinia virus mCherry reporter infection, fluorescence; 0.63% of 310,000 active; Potency, µM (series often up to 36.5 µM), without a hit: at the top dose activity change, negative = inhibition, actives largely listed as inhibitors; calls by dose curve; tested in A549 cells; note: nearly all actives have a fitted effect of over 35% in size
FMDV antiviral: High Throughput Screening for Foot and Mouth Disease Virus Antivirals; Potency, µM (highest dose often 57.9 µM), inactives show top-dose activity change, negative = inhibition, actives largely listed as inhibitors; FMDV antiviral cell-based qHTS; AID 1159524, 2015; 1.2% of 410,000 active; calls by dose curve; tested in HEK293T cells; note: read-out not given here; nearly all actives have a fitted effect of over 45% in size
HCV inhibitor: qHTS Assay for Inhibitors of Hepatitis C Virus (HCV); Huh7.5.1 HCVcc-Cre infection, luciferase reporter, 44 h; Potency, µM (highest dose often 41.8 µM), inactives show at the top dose activity change, negative = inhibition, most hits filed as inhibitors; 3.4% of 340,000 active; AID 651820, 2012; active = well fitted inhibition curve with a large enough effect; inconclusive = small, poorly fitted or top-dose-only effect, or another doubt; inactive = no such curve, though single readings can be large or run the other way
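A cell-based infection assay in which seeded cells (1,000 per well) receive test compound after 4 h, are inoculated with HCVcc-Cre at approximately 0.5 moi, and are incubated 44 h before luminescence detection.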
VACV Venus inh: qHTS for Stage-Specific Inhibitors of Vaccinia Orthopoxvirus: Venus Reporter Primary qHTS. Potency, µM (series often up to 36.5 µM), for the others: at the top dose activity change, negative = inhibition, most hits filed as inhibitors. Vaccinia virus Venus reporter expression, fluorescence. 0.46% of 330,000 active. AID 720580, 2013; calls by dose curve; tested in A549 cells; note: nearly all actives have a fitted effect of over 30% in size
Marburg entry inh: qHTS for inhibitors of binding or entry into cells for Marburg Virus | Marburg virus pseudotyped entry inhibition, cell reporter | AID 540276, 2011 | 1.8% of 300,000 active | Potency, µM (titrated, usually from 37.8 µM), without a hit: top-dose activity change, negative = inhibition, actives largely listed as inhibitors; calls by dose curve; tested in HEK293 cells
Numbers without * were called inactive; [ ] = dose if it differs, or a comment. % is set by controls: 0 for no effect and ±100 for the full control effect; potency is the fitted concentration of half-maximal effect.

Results for O=S(=O)(c1ccc(F)cc1)N1CCN(CC(O)COc2ccccc2F)CC1 (centres undefined) ?
Lassa entry inh: 1%; Vaccinia mCherry: -24%; FMDV antiviral: -23%; HCV inhibitor: 3%; VACV Venus inh: -17%; Marburg entry inh: -1%

How did CCCNC(=O)c1sc2c(c1C(=O)Nc1ccccn1)CCCC2 do in these assays?
Lassa entry inh: -18%; Vaccinia mCherry: -19%; FMDV antiviral: -27%; HCV inhibitor: 10µM*; VACV Venus inh: -11%; Marburg entry inh: inconclusive

Results for CCCN(C(=O)CSCC(=O)Nc1cccc(C)c1)c1c(N)n(Cc2ccccc2)c(=O)[nH]c1=O ?
Lassa entry inh: 12%; Vaccinia mCherry: inactive; FMDV antiviral: -19%; HCV inhibitor: 26%; VACV Venus inh: -7%; Marburg entry inh: -16%

Results for COc1ccc(C(=O)NCc2cc(C)nc3ccccc23)cc1OC ?
Lassa entry inh: -16%; Vaccinia mCherry: inactive; FMDV antiviral: inconclusive; HCV inhibitor: inconclusive; VACV Venus inh: -11%; Marburg entry inh: inconclusive

Results for CCC1(C2CCN(C(=O)c3csc(C(C)=O)c3)CC2)NC(=O)N(CCc2scnc2C)C1=O (centres undefined) ?
Vaccinia mCherry: -4%; FMDV antiviral: 6%; VACV Venus inh: 3%

How did N#CCC(=O)N/N=C/c1ccc(Cl)cc1 do in these assays?
Lassa entry inh: 2%; Vaccinia mCherry: -25%; FMDV antiviral: 10%; HCV inhibitor: 15%; VACV Venus inh: -10%; Marburg entry inh: -1%[46.1 µM]

What do the screens show for `CC(NC(=S)Nc1cccc(C(F)(F)F)c1)C(C)(C)C` (centres undefined)?
Lassa entry inh: 10µM*; Vaccinia mCherry: -6%; FMDV antiviral: inconclusive; HCV inhibitor: inconclusive; VACV Venus inh: -21%; Marburg entry inh: inconclusive

How did Cc1cc(OC(C)C(=O)NCc2cccnc2)c2c(C)c(C)c(=O)oc2c1 (centres undefined) do in these assays?
Lassa entry inh: 4%[46.1 µM]; Vaccinia mCherry: -13%; FMDV antiviral: 0%; HCV inhibitor: 4%; VACV Venus inh: -9%; Marburg entry inh: -1%[46.1 µM]

How did CCOC(=O)c1ccc(N2C(=O)c3n[nH]c(-c4cccs4)c3C2c2cccc(O)c2)cc1 (centres undefined) do in these assays?
Lassa entry inh: inconclusive; Vaccinia mCherry: -19%; FMDV antiviral: 35µM*; VACV Venus inh: -14%; Marburg entry inh: inconclusive

How did CCOC(=O)c1ccc(NC(=O)NCc2ccccn2)cc1 do in these assays?
FMDV antiviral: 22%; HCV inhibitor: 5%

What do the screens show for `CCOC(=O)[C@]12Cc3c(cc(OC)c(OC)c3OC)[C@H]1N(C1CCCCC1)C(=O)c1ccccc12`?
Vaccinia mCherry: inconclusive; FMDV antiviral: 8.9µM*; VACV Venus inh: inconclusive

How did Cc1ccc(C2(c3noc(CN4CCC(c5ccncc5)CC4)n3)CCCC2)cc1 do in these assays?
Lassa entry inh: -19%[46.1 µM]; Vaccinia mCherry: inactive; FMDV antiviral: -26%; HCV inhibitor: 10µM*; VACV Venus inh: -6%; Marburg entry inh: inconclusive

Results for CCCCN(CC)CCOc1cccc2ccccc12 ?
Vaccinia mCherry: inconclusive; FMDV antiviral: 40µM*; VACV Venus inh: inconclusive

Results for Oc1ccc(C=NNc2ccccn2)c(O)c1 ?
Lassa entry inh: inconclusive; Vaccinia mCherry: inconclusive; FMDV antiviral: 11%; HCV inhibitor: inconclusive; VACV Venus inh: inconclusive; Marburg entry inh: inconclusive

What do the screens show for `CCOc1ccccc1CNc1ncnc2ccc(-c3c(C)noc3C)cc12`?
FMDV antiviral: 32µM*

What do the screens show for `O=S(=O)(c1cccs1)N1CCN(CC(O)COC2CCCc3ccccc32)CC1` (centres undefined)?
Lassa entry inh: -22%; Vaccinia mCherry: -23%; FMDV antiviral: inconclusive; HCV inhibitor: -7%; VACV Venus inh: -11%; Marburg entry inh: -9%

What do the screens show for `CN(C(=O)CSc1nc2ccccc2o1)C1CCCCC1`?
Lassa entry inh: inconclusive; Vaccinia mCherry: -11%; FMDV antiviral: -11%; HCV inhibitor: -5%; VACV Venus inh: -6%; Marburg entry inh: -7%[46.1 µM]

What do the screens show for `Cc1ccc(/C=N/NC(=O)c2ccc(C(=O)N/N=C/c3ccc(C)s3)o2)s1`?
Lassa entry inh: -3%; Vaccinia mCherry: -7%; FMDV antiviral: 10%; HCV inhibitor: 6%; VACV Venus inh: -3%; Marburg entry inh: -3%[46.1 µM]

Results for COc1ccccc1-[n+]1c(C)cc(/C=C2\Sc3ccccc3N2C)cc1C ?
FMDV antiviral: 4µM*; HCV inhibitor: inconclusive

What do the screens show for `Cc1ccc2nc(Cl)c3nnnn3c2c1`?
Lassa entry inh: 1%[46.1 µM]; Vaccinia mCherry: inactive; FMDV antiviral: 13µM*; HCV inhibitor: inconclusive; VACV Venus inh: -2%; Marburg entry inh: 2%[46.1 µM]

How did CCN1CCc2nc3sc(C(=O)Nc4cccc(Cl)c4C)c(N)c3cc2C1 do in these assays?
Lassa entry inh: 4%[46.1 µM]; Vaccinia mCherry: inconclusive; FMDV antiviral: 14µM*; VACV Venus inh: -26%; Marburg entry inh: inconclusive

What do the screens show for `C/C(=N\NC(=S)Nc1c(C)cccc1C)c1cc2ccccc2o1`?
Lassa entry inh: inconclusive; Vaccinia mCherry: 7.1µM*; FMDV antiviral: -26%; HCV inhibitor: inconclusive; VACV Venus inh: inconclusive; Marburg entry inh: inconclusive

How did Cc1c(N=C2N=C(NC(=O)c3ccc(F)cc3)c3ccccc32)c(=O)n(-c2ccccc2)n1C do in these assays?
Lassa entry inh: 10%; Vaccinia mCherry: inactive; FMDV antiviral: 28µM*; HCV inhibitor: -10%; VACV Venus inh: -8%; Marburg entry inh: inconclusive

How did O=C(Cn1c(=O)n(CC(=O)NCc2ccccc2)c2ccccc21)NCc1ccccc1 do in these assays?
Lassa entry inh: inconclusive; FMDV antiviral: -1%; HCV inhibitor: 7.1µM*; VACV Venus inh: -15%; Marburg entry inh: -27%

How did CCOC(=O)c1cc(C#N)c(N2CCN(C(=O)c3cccc(C(F)(F)F)c3)CC2)nc1C(F)(F)F do in these assays?
Lassa entry inh: 1.8µM*; Vaccinia mCherry: inactive; FMDV antiviral: -39%; HCV inhibitor: 8.9µM*; VACV Venus inh: -2%; Marburg entry inh: 5µM*

What do the screens show for `CC1=NN(c2nc(-c3ccc(C)cc3)cs2)C(=O)C1N=Nc1ccccc1O` (centres undefined)?
Lassa entry inh: inconclusive; Vaccinia mCherry: 1%; FMDV antiviral: -21%; HCV inhibitor: 10µM*; VACV Venus inh: 438%; Marburg entry inh: inconclusive

What do the screens show for `COc1ccc([C@H]2/C(=C(\O)c3ccc(OC(C)C)cc3)C(=O)C(=O)N2CCCN2CCOCC2)cc1`?
Marburg entry inh: -13%

How did CN(C)CCNc1nc2sc3c(c2c(=O)n1-c1ccccc1)CCCCC3 do in these assays?
Lassa entry inh: -6%; Vaccinia mCherry: -1%; FMDV antiviral: -9%; HCV inhibitor: -56%; VACV Venus inh: -23%; Marburg entry inh: inconclusive

Results for COc1ccc(C(=O)NCCn2cc(SCc3ccc(C(F)(F)F)cc3)c3ccccc32)cc1OC ?
Lassa entry inh: -12%[46.1 µM]; Vaccinia mCherry: inconclusive; FMDV antiviral: 22µM*; VACV Venus inh: inconclusive; Marburg entry inh: inconclusive
